Only some compounds are listed: those with a hit (about 0.93% of all), similar ones and a draw of the others.
CtBP-E1A blk: inhibitors of CtBP/E1A interaction | 0.49% of 340,000 active | activity change, % (concentration not given with the values) | AlphaScreen GST-E1A/His-CtBP binding, 1536-well; stronger effect = lower value | AID 651724
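GST-E1A and His-tagged CtBP (125 nM each as 5X stock) were preincubated with pin-transferred compound for 2 h at 37 °C in the dark, then glutathione donor and nickel acceptor beads were added for 1 h before AlphaScreen reading.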
Six1-Eya2 inh: Six1/Eya2 interaction inhibition; activity change, % (concentration not given with the values); AID 651725; 0.56% of 360,000 active; AlphaScreen GST-Six1/His-Eya2 binding, biochemical; stronger effect = lower value; Q15475+O00167
Target sequence (O00167 whole entry, looked up): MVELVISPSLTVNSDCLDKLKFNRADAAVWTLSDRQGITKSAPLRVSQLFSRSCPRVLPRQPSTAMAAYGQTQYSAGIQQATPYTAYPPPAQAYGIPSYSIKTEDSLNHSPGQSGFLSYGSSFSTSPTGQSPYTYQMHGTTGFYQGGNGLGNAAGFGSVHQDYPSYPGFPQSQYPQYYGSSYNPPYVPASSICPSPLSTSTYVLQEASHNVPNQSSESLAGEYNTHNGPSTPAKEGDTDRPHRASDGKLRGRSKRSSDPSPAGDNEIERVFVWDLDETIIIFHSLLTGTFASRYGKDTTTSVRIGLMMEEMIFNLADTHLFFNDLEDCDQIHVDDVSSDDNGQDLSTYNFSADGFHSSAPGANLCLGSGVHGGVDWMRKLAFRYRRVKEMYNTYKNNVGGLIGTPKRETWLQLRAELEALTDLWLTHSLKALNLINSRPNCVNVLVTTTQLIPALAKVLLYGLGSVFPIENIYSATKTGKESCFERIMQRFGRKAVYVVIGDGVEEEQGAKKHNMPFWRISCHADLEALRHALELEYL
Target sequence (Q15475 whole entry, looked up): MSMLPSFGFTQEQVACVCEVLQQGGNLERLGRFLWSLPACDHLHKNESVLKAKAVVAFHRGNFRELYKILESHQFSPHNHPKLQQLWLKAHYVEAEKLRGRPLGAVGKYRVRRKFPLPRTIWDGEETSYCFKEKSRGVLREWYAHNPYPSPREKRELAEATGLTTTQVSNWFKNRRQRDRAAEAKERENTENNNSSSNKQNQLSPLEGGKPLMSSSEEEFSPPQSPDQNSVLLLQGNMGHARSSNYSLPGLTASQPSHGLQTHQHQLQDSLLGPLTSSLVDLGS
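AlphaScreen luminescence read after one hour at 37 °C in darkness. Pin-transferred compounds met GST-Six1 and His-Eya2 protein (5X stock 250 nM/500 nM) plus glutathione donor and Ni-chelate acceptor beads (5X, 50 ug/mL).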
MBNL1 CUG block: inhibitors of human MBNL1 binding to CUG repeat RNA. Potency, µM (top dose mostly 57.5 µM), most hits filed as inhibitors. 0.036% of 280,000 active. TR-FRET MBNL1-His/biotin-(CUG)12 binding, 665/545 ratio. Q9NR56; active = well fitted inhibition curve with a large enough effect in the signal ratio, with a control signal flat, not every such curve was filed as active; inconclusive = small, poorly fitted or top-dose-only effect, or effect the other way, or a change in a side signal; inactive = no such curve, though single readings can be large or run the other way; the % refers to the signal ratio
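MBNL1-His + Biotin-(CUG)12, cpd titration 92 nM–58 uM; Tb anti-His Ab 0.055 ng/ul, SA-XL665 5 nM (final); 60 min RT; ratiometric 665/545 nm, Ex 340 nm; normalized to buffer and full-complex controls.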
PKM2 act: activators of human pyruvate kinase M2. purified PKM2, Kinase-Glo ATP luminescence, activation; response scale: 0% is enzyme alone, no compound. Potency, µM (series often up to 57.5 µM), usual class: activators. 0.34% of 260,000 active. AID 1631; active = well fitted activation curve with a large enough effect; inconclusive = small, poorly fitted or top-dose-only effect; inactive = no such curve, though single readings can be large or run the other way; note: nearly all actives have a fitted effect of over 55% in size
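ATP formation by purified human PK-M2, quantified via coupled luciferase luminescence after 1 h at room temperature with 0.1 mM ADP and 0.5 mM PEP final.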
Hits are given with their value; [ ] = another dose, or the depositor's remark. Cut-off read from the data, not from the text of the source, unless noted: active = activity change below about -65%; inconclusive = mostly about -30% to -63%; inactive = weaker than that.

How did COc1cccc(NS(=O)(=O)c2cc3c(cc2C)NC(=O)CO3)c1 do in these assays?
CtBP-E1A blk: inactive; Six1-Eya2 inh: inactive; MBNL1 CUG block: inactive; PKM2 act: 1.8µM

How did Cc1cc2[nH]c(=O)c(=O)[nH]c2cc1S(=O)(=O)Nc1ccccc1F do in these assays?
CtBP-E1A blk: inactive; Six1-Eya2 inh: inactive; MBNL1 CUG block: inactive; PKM2 act: 10µM

What do the screens show for `COc1ccc(CNC(=O)C2CCN(S(=O)(=O)c3ccc4nc5c(c(C(=O)O)c4c3)CC(C)CC5)CC2)cc1` (configuration not stated)?
CtBP-E1A blk: -82; Six1-Eya2 inh: -73; MBNL1 CUG block: inactive

What do the screens show for `O=C(Nc1c(Cl)cccc1Cl)Oc1cccc2cccnc12`?
CtBP-E1A blk: -94; Six1-Eya2 inh: -90

How did CC1(C(=O)Nc2ccccc2)CCN1C(=O)CCc1ccc(Cl)cc1Cl (configuration not stated) do in these assays?
CtBP-E1A blk: inactive; Six1-Eya2 inh: inactive

What do the screens show for `O=C(O)c1cccc(N2C(=O)c3cc([N+](=O)[O-])cc4cc([N+](=O)[O-])cc(c34)C2=O)c1`?
CtBP-E1A blk: -68; Six1-Eya2 inh: -75; MBNL1 CUG block: inconclusive; PKM2 act: inactive

Results for COc1cccc(CNC(=O)c2c[nH]n3c(=O)c(Cl)c(C)nc23)c1 ?
CtBP-E1A blk: -76; Six1-Eya2 inh: -84; MBNL1 CUG block: inactive[11.5 µM]; PKM2 act: inactive

How did Cc1onc(-c2ccccc2)c1CNS(=O)(=O)c1cccc(Cl)c1 do in these assays?
CtBP-E1A blk: inactive; Six1-Eya2 inh: inactive; PKM2 act: 32µM

What do the screens show for `CCCCn1nnnc1C(c1cc2ccccc2o1)N(C)Cc1ccccc1` (configuration not stated)?
CtBP-E1A blk: inactive; Six1-Eya2 inh: inactive

How did CN1CCN(c2ccc(CNC(=O)C3(C)Cc4c(-c5ccc6c(c5)OCO6)ccnc4O3)cc2)CC1 (configuration not stated) do in these assays?
CtBP-E1A blk: inactive; Six1-Eya2 inh: inactive

What do the screens show for `Cc1cc(C)cc(NC2=C(N)C(=O)c3ccccc3C2=O)c1`?
CtBP-E1A blk: inconclusive; Six1-Eya2 inh: -70; MBNL1 CUG block: inconclusive

Results for O=C(CSc1ccc2nnc(-c3ccccn3)n2n1)Nc1nccs1 ?
CtBP-E1A blk: -88; Six1-Eya2 inh: -81; MBNL1 CUG block: inactive; PKM2 act: inactive

How did Cc1cccc(C)c1-n1nnnc1C(c1ccnc2ccccc12)N1CCN(C(=O)OCc2ccccc2)CC1 (configuration not stated) do in these assays?
CtBP-E1A blk: inactive; Six1-Eya2 inh: inactive

What do the screens show for `COc1ccc2nc(C)cc(SCC(=O)N/N=C/c3ccccc3)c2c1`?
CtBP-E1A blk: inactive; Six1-Eya2 inh: inconclusive; PKM2 act: inactive

What do the screens show for `O=C/C(=C\Nc1ccc(Cl)cn1)c1nc2ccccc2o1`?
CtBP-E1A blk: inactive; Six1-Eya2 inh: inactive; MBNL1 CUG block: inactive; PKM2 act: inactive

What do the screens show for `COc1ccccc1NS(=O)(=O)c1cccc(NC(=O)c2[nH]c(C)c(C(C)=O)c2C)c1`?
Six1-Eya2 inh: inactive; MBNL1 CUG block: inactive; PKM2 act: 12.6µM

Results for Cc1ccnc(NC(c2ccccc2)c2ccc3cccnc3c2O)c1 (configuration not stated) ?
CtBP-E1A blk: -88; Six1-Eya2 inh: -78

What do the screens show for `COc1ccc(CSC(=S)NNc2ccccc2)cc1`?
CtBP-E1A blk: inactive; Six1-Eya2 inh: inactive

What do the screens show for `Cc1ccc2ccc(C(Nc3ccccn3)c3ccccc3)c(O)c2n1` (configuration not stated)?
CtBP-E1A blk: inactive; Six1-Eya2 inh: inactive; MBNL1 CUG block: inactive; PKM2 act: inactive

How did COc1ccc(NC(=O)C2(C)CCN2CC2CCCCC2)cc1OC (configuration not stated) do in these assays?
CtBP-E1A blk: inactive; Six1-Eya2 inh: inactive

What do the screens show for `COc1ccccc1NC(=O)N(Cc1ccco1)Cc1cc2ccc(C)c(C)c2[nH]c1=O`?
CtBP-E1A blk: inactive; Six1-Eya2 inh: inactive; MBNL1 CUG block: inactive; PKM2 act: 16µM

How did COc1cccc(CNc2ccc(N3CCCCC3)cc2)c1OC do in these assays?
CtBP-E1A blk: inconclusive; Six1-Eya2 inh: -66; MBNL1 CUG block: inactive; PKM2 act: inactive

What do the screens show for `O=C(CN1C(=O)/C(=C/c2ccco2)SC1=S)Nc1ccc(C(=O)O)c(O)c1`?
Six1-Eya2 inh: -65; MBNL1 CUG block: inconclusive

What do the screens show for `O=[N+]([O-])c1cnccc1Nc1ccc(F)cc1`?
CtBP-E1A blk: inactive; Six1-Eya2 inh: inactive; MBNL1 CUG block: inconclusive; PKM2 act: inactive

What do the screens show for `CC(C)C[C@H]1CN([C@@H](Cc2ccc(O)cc2)CN2CCC[C@H]2CN2C(=O)C(=O)NC[C@@H]2Cc2ccccc2)C(=O)C(=O)N1CC1CCCCCC1`?
CtBP-E1A blk: inactive; Six1-Eya2 inh: inactive

Results for NC(c1csc(NC(=O)Nc2ccc(OC(F)(F)F)cc2)n1)C1CCCCC1 (configuration not stated) ?
CtBP-E1A blk: inactive; Six1-Eya2 inh: inactive

What do the screens show for `COC(=O)C[C@H]1CC[C@H](NC(=O)Nc2ccccc2F)[C@@H](CO)O1`?
CtBP-E1A blk: inactive; Six1-Eya2 inh: inactive

Results for CCN(CC)CCCn1c(-c2ccccc2)nc2c(N3CCOCC3)nc(C)nc21 ?
PKM2 act: inactive

How did NC1=NC(=O)/C(=C\c2ccc(O)c([N+](=O)[O-])c2)S1 do in these assays?
CtBP-E1A blk: -82.1; Six1-Eya2 inh: -76.1; MBNL1 CUG block: inconclusive; PKM2 act: inactive

Results for COc1ccc(NC(=O)CSc2nc(C)c3c(c2C#N)CCCC3)cc1 ?
CtBP-E1A blk: inactive; Six1-Eya2 inh: inactive; MBNL1 CUG block: inactive; PKM2 act: inactive

Results for CCCCc1nc2c(c3c1C[C@H](C)OC3)CN(C(=O)c1ccco1)CC2 ?
PKM2 act: inactive[11.5 µM]

What do the screens show for `CCn1c2ccc(C)cc2c2n[nH]c(=S)nc21`?
CtBP-E1A blk: -88; Six1-Eya2 inh: -75; MBNL1 CUG block: inconclusive; PKM2 act: inactive

What do the screens show for `O=[N+]([O-])c1ccc(N2CCN(Cc3ccccc3)CC2)c2c1no[n+]2[O-]`?
CtBP-E1A blk: inactive; Six1-Eya2 inh: inactive

Results for O=C(N/C(=C/c1cccc(Br)c1)C(=O)N1CCCCC1)c1ccco1 ?
CtBP-E1A blk: inactive; Six1-Eya2 inh: inactive

What do the screens show for `COCCN=c1scc(-c2ccco2)n1/N=C/c1ccc(O)c(O)c1O`?
CtBP-E1A blk: -79; Six1-Eya2 inh: -84; MBNL1 CUG block: inactive; PKM2 act: inactive

Results for O=C(NCC1CCCCC1)c1cc(-c2cc(F)ccc2OCC2CCCO2)n[nH]1 (configuration not stated) ?
CtBP-E1A blk: inactive; Six1-Eya2 inh: inactive

Results for COc1ccc(OC)c(NC(=O)CSc2ncnc3sc(C)cc23)c1 ?
CtBP-E1A blk: -73; Six1-Eya2 inh: inconclusive

How did CN(C)c1ccc(N=Nc2nccs2)cc1 do in these assays?
CtBP-E1A blk: inconclusive; Six1-Eya2 inh: -82.7

Source: PubChem BioAssay (National Center for Advancing Translational Sciences (NCATS))
